# Test results reported in PubChem BioAssay (EPA / NIEHS).
# Results filed as inconclusive are left out. Calls of active or inactive are those of the source. How the source made its calls: active means hit-call score of the fitted dose curve at least 0.9, where 1 is the maximum; inconclusive means response in the unintended direction; inactive means score below 0.9.
# Tests used:
# [1] = target: human Orphanin, Opioid Related Nociceptin Receptor 1 (ORL1), OPRL1 (gene 4987) (UniProt P41146); experiment: NVS_GPCR_hORL1: NovaScreen (NVS) G Protein-Coupled Receptor Assay for human Orphanin, Opioid Related Nociceptin Receptor 1 (ORL1) (AID 2283283)
# Chain of human Orphanin, Opioid Related Nociceptin Receptor 1 (ORL1), OPRL1 (gene 4987) (P41146 whole entry, looked up): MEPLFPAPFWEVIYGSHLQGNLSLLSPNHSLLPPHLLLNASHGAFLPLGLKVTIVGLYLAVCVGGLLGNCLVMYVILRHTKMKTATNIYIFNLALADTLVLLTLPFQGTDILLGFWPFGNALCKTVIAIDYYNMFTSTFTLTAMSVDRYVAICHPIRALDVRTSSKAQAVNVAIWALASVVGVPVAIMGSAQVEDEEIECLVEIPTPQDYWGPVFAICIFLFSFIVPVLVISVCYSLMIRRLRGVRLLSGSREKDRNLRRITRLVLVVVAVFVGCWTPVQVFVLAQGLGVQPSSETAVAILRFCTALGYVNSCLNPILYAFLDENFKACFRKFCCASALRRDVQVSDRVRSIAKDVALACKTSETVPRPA
# How it was run: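 Cell-free binding using HEK293-derived receptor protein: radioligand displacement measured by filter scintillation 1 hour after dosing. Primary testing at 25 uM in duplicate, followed by singleton concentration series up to 50 uM; DMSO served as negative control.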
# [2] = target: rat Serotonin, 5-Hydroxytryptamine Receptor 1 (5HT1), Non-Selective Binding, Htr1a (gene 24473) (UniProt P19327); experiment: NVS_GPCR_r5HT1_NonSelective: NovaScreen (NVS) G Protein-Coupled Receptor Assay for rat Serotonin, 5-Hydroxytryptamine Receptor 1 (5HT1), Non-Selective Binding (AID 2283286)
# Chain of rat Serotonin, 5-Hydroxytryptamine Receptor 1 (5HT1), Non-Selective Binding, Htr1a (gene 24473) (P19327 whole entry, looked up): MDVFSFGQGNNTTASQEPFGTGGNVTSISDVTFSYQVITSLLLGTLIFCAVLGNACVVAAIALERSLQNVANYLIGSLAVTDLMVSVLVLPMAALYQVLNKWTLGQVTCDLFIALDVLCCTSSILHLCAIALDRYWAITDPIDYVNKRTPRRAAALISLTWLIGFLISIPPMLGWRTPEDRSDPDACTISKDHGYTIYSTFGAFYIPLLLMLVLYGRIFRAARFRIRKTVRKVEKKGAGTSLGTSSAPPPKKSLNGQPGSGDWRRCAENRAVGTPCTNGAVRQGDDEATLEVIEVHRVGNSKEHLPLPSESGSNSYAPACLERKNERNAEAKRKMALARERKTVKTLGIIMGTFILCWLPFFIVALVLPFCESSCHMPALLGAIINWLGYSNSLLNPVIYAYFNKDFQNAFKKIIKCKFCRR
# How it was run: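 Binding of a radioligand to rat cortex membranes is read by filtration and scintillation counting after 1 h. Compounds were screened at 25 uM in duplicate. Actives were then titrated to a top of 50 uM. DMSO is the baseline.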
# [3] = target: human Leukotriene B4 Receptor 1 (LTB4-BLT1), LTB4R (gene 1241) (UniProt Q15722); experiment: NVS_GPCR_hLTB4_BLT1: NovaScreen (NVS) G Protein-Coupled Receptor Assay for human Leukotriene B4 Receptor 1 (LTB4-BLT1) (AID 2283271)
# How it was run: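 Cell-free human neutrophil receptor preparation, 1 h exposure, radioligand binding read by filter scintillation counting. Single 25 uM duplicate screen, then concentration series topping at 50 uM; binding loss scored against DMSO baseline.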
# [4] = target: Muscarinic acetylcholine receptor M2 (Homo sapiens) (UniProt P08172); experiment: NVS_GPCR_hM2: NovaScreen (NVS) G Protein-Coupled Receptor Assay for human Muscarinic, M2 Receptor (AID 2283273)
# Chain of Muscarinic acetylcholine receptor M2 (Homo sapiens) (P08172 whole entry, looked up): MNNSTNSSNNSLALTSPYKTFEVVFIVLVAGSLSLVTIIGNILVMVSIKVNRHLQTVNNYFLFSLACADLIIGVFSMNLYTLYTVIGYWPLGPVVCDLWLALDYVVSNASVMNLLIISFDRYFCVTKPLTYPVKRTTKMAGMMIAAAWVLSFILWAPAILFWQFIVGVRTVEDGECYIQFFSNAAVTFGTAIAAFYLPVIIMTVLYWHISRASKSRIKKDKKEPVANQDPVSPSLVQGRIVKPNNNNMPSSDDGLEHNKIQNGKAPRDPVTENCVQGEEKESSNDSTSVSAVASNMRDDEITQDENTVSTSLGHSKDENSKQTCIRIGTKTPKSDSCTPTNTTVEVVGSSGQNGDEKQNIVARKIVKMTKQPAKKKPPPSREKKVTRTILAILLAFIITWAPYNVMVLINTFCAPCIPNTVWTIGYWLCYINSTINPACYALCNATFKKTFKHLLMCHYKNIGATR
# How it was run: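 Radioligand competition binding, cell-free, receptor from CHO; 1 h incubation; scintillation detection. Primary testing at 25 uM in duplicate.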
# [5] = target: Neuropeptide Y receptor type 2 (Homo sapiens) (UniProt P49146); experiment: NVS_GPCR_hNPY2: NovaScreen (NVS) G Protein-Coupled Receptor Assay for human Neuropeptide Receptor Y2 (NPY2) (AID 2283277)
# Chain of Neuropeptide Y receptor type 2 (Homo sapiens) (P49146 whole entry, looked up): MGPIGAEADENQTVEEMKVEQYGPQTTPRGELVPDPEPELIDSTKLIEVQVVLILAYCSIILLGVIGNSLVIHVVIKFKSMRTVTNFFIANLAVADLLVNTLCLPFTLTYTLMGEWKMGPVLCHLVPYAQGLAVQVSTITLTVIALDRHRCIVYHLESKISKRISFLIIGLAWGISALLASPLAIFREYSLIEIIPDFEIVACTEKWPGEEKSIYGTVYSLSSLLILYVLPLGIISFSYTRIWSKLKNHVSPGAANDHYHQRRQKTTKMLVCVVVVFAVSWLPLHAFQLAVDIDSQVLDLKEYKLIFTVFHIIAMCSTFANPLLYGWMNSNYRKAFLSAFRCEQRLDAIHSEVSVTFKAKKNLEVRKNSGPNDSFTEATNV
# How it was run: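 Chemicals were first tested in duplicate at 25 uM, then actives in singleton concentration series to 50 uM. Tracer binding to SK-N-MC-derived protein measured cell-free after 1 h via filter scintillation; signal loss relative to DMSO.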
# [6] = target: human Neurokinin, NK2 Receptor, TACR2 (gene 6865) (UniProt P21452); experiment: NVS_GPCR_hNK2: NovaScreen (NVS) G Protein-Coupled Receptor Assay for human Neurokinin, NK2 Receptor (AID 2283278);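 further: actives reduce bound radioligand signal relative to DMSO baseline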
# Chain of human Neurokinin, NK2 Receptor, TACR2 (gene 6865) (P21452 whole entry, looked up): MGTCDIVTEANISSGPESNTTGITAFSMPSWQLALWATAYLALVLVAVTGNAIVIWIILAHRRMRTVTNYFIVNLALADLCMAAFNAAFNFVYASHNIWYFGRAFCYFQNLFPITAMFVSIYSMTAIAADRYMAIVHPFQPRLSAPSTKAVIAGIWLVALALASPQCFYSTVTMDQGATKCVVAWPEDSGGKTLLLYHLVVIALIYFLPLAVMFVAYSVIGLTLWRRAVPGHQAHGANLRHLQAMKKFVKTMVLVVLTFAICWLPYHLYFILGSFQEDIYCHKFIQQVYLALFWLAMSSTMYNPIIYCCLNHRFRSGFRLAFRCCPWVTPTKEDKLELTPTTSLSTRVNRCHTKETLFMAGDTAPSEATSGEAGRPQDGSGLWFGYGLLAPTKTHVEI
# How it was run: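 CHO-derived membrane protein, radioligand displacement, filter scintillation read at 4 h post-dose. Single-point 25 uM in duplicate, then concentration series for actives; DMSO as negative control.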
# [7] = target: human Purinergic Receptor P2Y, P2RY1 (gene 5028) (UniProt P47900); experiment: NVS_GPCR_hPY2: NovaScreen (NVS) G Protein-Coupled Receptor Assay for human Purinergic Receptor P2Y (AID 2283281)
# How it was run: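 Filtration scintillation readout of radioligand displacement on U937 extract, measured 1 h post-dosing. Single 25 uM duplicate screen, then singleton concentration series to 50 uM for chemicals passing threshold; DMSO as baseline.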
# [8] = test system: 5-hydroxytryptamine receptor 2C (pig); experiment: NVS_GPCR_p5HT2C: NovaScreen (NVS) G Protein-Coupled Receptor Assay for pig Serotonin, 5-Hydroxytryptamine Receptor 2C (5HT2C) (AID 2283288)
# How it was run: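 Radioligand displacement on membranes from pig choroid plexus, detected by filter scintillation counting after 1 h. Tested first at a single 25 uM in duplicate, then in concentration-response for actives; DMSO served as baseline.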
# [9] = target: human Neuropeptide Receptor Y1 (NPY1), NPY1R (gene 4886) (UniProt P25929); experiment: NVS_GPCR_hNPY1: NovaScreen (NVS) G Protein-Coupled Receptor Assay for human Neuropeptide Receptor Y1 (NPY1) (AID 2283276)
# How it was run: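 Displacement of specific radioligand from NPY1 receptor of SK-N-MC origin, read by filtration and scintillation after 1 h. Compounds first tested at 25 uM in duplicate, then actives in concentration series; signal loss relative to DMSO.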
# [10] = target: D(1A) dopamine receptor (Homo sapiens) (UniProt P21728); experiment: NVS_GPCR_hDRD1: NovaScreen (NVS) G Protein-Coupled Receptor Assay for human Dopamine Receptor D1 (DRD1) (AID 2283269)
# Chain of D(1A) dopamine receptor (Homo sapiens) (P21728 whole entry, looked up): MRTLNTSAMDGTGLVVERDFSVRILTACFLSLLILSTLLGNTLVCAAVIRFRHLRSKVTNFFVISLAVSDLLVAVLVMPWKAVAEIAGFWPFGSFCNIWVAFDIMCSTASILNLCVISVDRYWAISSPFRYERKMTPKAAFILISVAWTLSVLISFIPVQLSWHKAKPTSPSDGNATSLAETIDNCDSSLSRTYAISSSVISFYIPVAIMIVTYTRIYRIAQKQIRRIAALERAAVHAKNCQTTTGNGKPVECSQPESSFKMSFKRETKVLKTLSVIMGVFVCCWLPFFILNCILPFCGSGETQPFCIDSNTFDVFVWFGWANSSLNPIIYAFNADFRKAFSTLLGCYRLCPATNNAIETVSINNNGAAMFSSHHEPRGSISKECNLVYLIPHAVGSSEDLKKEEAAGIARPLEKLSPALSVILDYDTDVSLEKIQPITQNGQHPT
# How it was run: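 Cell-free radioligand binding to human DRD1 from HEK293 membranes, read 1 h after dosing by filter-based scintillation counting. Loss of signal versus DMSO baseline marks displacement. Primary screen at 25 uM single concentration in duplicate; actives followed up in concentration series.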
# [11] = target: Muscarinic acetylcholine receptor M1 (Homo sapiens) (UniProt P11229); experiment: NVS_GPCR_hM1: NovaScreen (NVS) G Protein-Coupled Receptor Assay for human Muscarinic, M1 Receptor (AID 2283270)
# How it was run: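 Actives from a duplicate 25 uM single-point screen were retested in concentration series. Binding measured as displacement of a radioligand from CHO-derived receptor preparation, 1 h incubation, filtration and scintillation counting, analysed as signal loss against DMSO.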
# [12] = target: Muscarinic acetylcholine receptor M5 (Homo sapiens) (UniProt P08912); experiment: NVS_GPCR_hM5: NovaScreen (NVS) G Protein-Coupled Receptor Assay for human Muscarinic, M5 Receptor (AID 2283275)
# Chain of Muscarinic acetylcholine receptor M5 (Homo sapiens) (P08912 whole entry, looked up): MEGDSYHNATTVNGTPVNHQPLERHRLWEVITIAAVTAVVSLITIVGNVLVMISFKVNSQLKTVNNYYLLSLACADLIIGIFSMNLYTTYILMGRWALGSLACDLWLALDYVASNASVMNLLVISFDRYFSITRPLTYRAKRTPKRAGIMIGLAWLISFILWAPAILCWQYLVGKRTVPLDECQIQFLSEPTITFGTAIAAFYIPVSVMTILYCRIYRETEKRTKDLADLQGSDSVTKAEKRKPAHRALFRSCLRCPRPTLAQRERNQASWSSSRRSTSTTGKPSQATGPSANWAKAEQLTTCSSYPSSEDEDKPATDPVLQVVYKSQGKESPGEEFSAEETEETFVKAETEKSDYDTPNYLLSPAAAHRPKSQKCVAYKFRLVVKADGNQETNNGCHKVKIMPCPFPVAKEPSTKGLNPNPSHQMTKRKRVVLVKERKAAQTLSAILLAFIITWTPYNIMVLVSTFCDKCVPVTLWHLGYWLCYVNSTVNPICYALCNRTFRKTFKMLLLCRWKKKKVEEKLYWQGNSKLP
# How it was run: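 Chemicals passing a primary duplicate screen at 25 uM were run as singleton concentration series, maximum 50 uM. Displacement of a specific radioligand from CHO-extracted receptor was read by filter scintillation after 1 h, relative to DMSO.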
# [13] = target: Muscarinic acetylcholine receptor M3 (Homo sapiens) (UniProt P20309); experiment: NVS_GPCR_hM3: NovaScreen (NVS) G Protein-Coupled Receptor Assay for human Muscarinic, M3 Receptor (AID 2283272)
# Chain of Muscarinic acetylcholine receptor M3 (Homo sapiens) (P20309 whole entry, looked up): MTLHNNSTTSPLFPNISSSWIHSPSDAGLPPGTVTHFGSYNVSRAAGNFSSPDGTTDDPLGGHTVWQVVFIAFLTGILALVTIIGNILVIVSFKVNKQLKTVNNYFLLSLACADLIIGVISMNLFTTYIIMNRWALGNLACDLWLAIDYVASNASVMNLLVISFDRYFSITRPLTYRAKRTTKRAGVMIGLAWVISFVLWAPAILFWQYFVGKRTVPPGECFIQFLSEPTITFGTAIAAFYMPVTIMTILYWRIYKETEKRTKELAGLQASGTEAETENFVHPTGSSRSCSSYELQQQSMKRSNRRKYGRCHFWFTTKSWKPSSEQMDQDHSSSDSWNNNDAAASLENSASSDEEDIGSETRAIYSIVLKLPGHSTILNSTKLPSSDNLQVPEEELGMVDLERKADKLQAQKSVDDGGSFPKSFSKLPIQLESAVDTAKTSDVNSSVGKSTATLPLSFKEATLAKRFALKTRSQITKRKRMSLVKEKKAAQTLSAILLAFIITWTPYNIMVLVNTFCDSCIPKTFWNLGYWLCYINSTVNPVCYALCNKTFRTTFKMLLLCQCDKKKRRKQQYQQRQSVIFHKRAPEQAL
# How it was run: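 Radioligand displacement binding on human M3 receptor in CHO-derived membranes, 1 h incubation, filter-based scintillation counting. Primary screen in duplicate at 25 uM; actives followed up in concentration series; loss of signal versus DMSO.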
# [14] = target: human Muscarinic, M4 Receptor, CHRM4 (gene 1132) (UniProt P08173); experiment: NVS_GPCR_hM4: NovaScreen (NVS) G Protein-Coupled Receptor Assay for human Muscarinic, M4 Receptor (AID 2283274)
# Chain of human Muscarinic, M4 Receptor, CHRM4 (gene 1132) (P08173 whole entry, looked up): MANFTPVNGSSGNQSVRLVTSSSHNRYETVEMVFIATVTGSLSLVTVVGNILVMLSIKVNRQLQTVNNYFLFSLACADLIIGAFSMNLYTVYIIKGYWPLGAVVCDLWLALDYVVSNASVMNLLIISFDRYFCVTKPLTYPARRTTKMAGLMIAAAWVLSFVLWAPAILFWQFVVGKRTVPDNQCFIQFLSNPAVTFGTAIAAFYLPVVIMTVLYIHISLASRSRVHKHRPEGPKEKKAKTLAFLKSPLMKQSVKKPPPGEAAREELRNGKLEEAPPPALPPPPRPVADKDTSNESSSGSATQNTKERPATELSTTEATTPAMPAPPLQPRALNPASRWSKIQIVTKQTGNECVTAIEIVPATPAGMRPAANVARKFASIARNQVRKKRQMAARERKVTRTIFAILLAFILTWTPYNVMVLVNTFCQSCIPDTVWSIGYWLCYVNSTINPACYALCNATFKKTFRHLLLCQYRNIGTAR
# How it was run: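 Filter-based scintillation counting of radioligand bound to CHO-expressed human M4 preparations after 1 h; loss of signal fitted versus DMSO. Initial duplicate testing at 25 uM, concentration-response follow-up for actives.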
# [15] = target: human Opioid Receptor Delta 1 (Opiate D1), OPRD1 (gene 4985) (UniProt P41143); experiment: NVS_GPCR_hOpiate_D1: NovaScreen (NVS) G Protein-Coupled Receptor Assay for human Opioid Receptor Delta 1 (Opiate D1) (AID 2283280)
# Chain of human Opioid Receptor Delta 1 (Opiate D1), OPRD1 (gene 4985) (P41143 whole entry, looked up): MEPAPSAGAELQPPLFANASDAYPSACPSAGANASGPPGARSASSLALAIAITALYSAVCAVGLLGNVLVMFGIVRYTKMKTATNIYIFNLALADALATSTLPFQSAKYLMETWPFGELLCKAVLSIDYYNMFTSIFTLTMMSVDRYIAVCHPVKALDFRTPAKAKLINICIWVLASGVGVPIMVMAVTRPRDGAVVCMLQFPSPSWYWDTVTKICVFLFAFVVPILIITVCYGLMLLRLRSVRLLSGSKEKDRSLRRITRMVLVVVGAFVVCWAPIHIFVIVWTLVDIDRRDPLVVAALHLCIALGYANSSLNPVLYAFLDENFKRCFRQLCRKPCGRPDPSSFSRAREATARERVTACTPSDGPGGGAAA
# How it was run: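 Membrane preparations from CHO cells bearing the human receptor were incubated 1 h with test chemical, and bound radioligand was counted after filtration. Actives from 25 uM duplicate screening were retested in concentration-response.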
# [16] = target: mouse Cholecystokinin, CCK1 Receptor (CCKA), Cckar (gene 12425) (UniProt O08786); experiment: NVS_GPCR_mCCKAPeripheral: NovaScreen (NVS) G Protein-Coupled Receptor Assay for mouse Cholecystokinin, CCK1 Receptor (CCKA) (AID 2283285)
# How it was run: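 Chemicals were first screened in duplicate at 25 uM, with those meeting threshold (e.g., 30% inhibition) retested in singleton concentration series to 50 uM maximum. Binding of radioligand to mouse pancreatic membranes was read after 2 h by filtration and scintillation counting.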
# [17] = target: human Thromboxane A2 Receptor (TXA2), TBXA2R (gene 6915) (UniProt P21731); experiment: NVS_GPCR_hTXA2: NovaScreen (NVS) G Protein-Coupled Receptor Assay for human Thromboxane A2 Receptor (TXA2) (AID 2283282);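 further: actives reduce bound radioligand signal relative to DMSO baseline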
# Chain of human Thromboxane A2 Receptor (TXA2), TBXA2R (gene 6915) (P21731 whole entry, looked up): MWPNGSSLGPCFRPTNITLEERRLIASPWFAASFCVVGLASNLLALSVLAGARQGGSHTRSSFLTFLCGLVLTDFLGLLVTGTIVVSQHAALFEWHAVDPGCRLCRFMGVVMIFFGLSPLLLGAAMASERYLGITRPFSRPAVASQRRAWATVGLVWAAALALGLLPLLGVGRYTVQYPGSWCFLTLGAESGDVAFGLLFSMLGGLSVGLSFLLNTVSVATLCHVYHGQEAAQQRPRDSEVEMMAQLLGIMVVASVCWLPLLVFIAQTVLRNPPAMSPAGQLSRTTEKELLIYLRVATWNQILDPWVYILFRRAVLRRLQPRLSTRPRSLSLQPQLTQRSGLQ
# How it was run: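 Cell-free radioligand binding on membrane protein from human platelets; radioligand displacement read by filter-based scintillation counting after 1 h. Primary screen in duplicate at 25 uM, actives then run in concentration series; loss of signal versus DMSO.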
# [18] = test system: rabbit Platelet Activating Factor Receptor (PAF), gene 100354046; experiment: NVS_GPCR_rabPAF: NovaScreen (NVS) G Protein-Coupled Receptor Assay for rabbit Platelet Activating Factor Receptor (PAF) (AID 2283287)
# How it was run: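 Rabbit platelet membrane preparation; radioligand displacement read by filter-based scintillation counting 1 h after dosing, loss of signal versus DMSO. Primary screen in duplicate at 25 uM, actives followed up in concentration series.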
smiles,measurement,setting,value
COCCOC[C@H](CC1(C(=O)NC2CCC(C(=O)O)CC2)CCCC1)C(=O)Oc1ccc2c(c1)CCC2 (some centres not stated),outcome,[1],inactive
same,outcome,[2],inactive
CCOC(=O)CCC(=O)OCC,AC50,[3],25 µM (active)
same,outcome,[4],inactive
same,outcome,[5],inactive
same,outcome,[6],inactive
same,outcome,[7],inactive
same,outcome,[1],inactive
same,outcome,[8],inactive
CC(=O)Oc1ccccc1C(=O)O,AC50,[9],4.96 µM (active)
Oc1ccc2c(c1)OC[C@@H](N1CCC(O)(c3ccc(F)cc3)CC1)[C@H]2O,outcome,[10],inactive
same,outcome,[11],inactive
same,outcome,[4],inactive
same,AC50,[12],16 µM (active)
same,outcome,[8],inactive
Cc1ccc(Cl)cc1,outcome,[5],inactive
Oc1ccc2ccccc2c1N=Nc1ccccc1,outcome,[6],inactive
COc1cc(S(=O)(=O)O)c(C)cc1N=Nc1c(O)ccc2cc(S(=O)(=O)O)ccc12,AC50,[10],35.3 µM (active)
same,outcome,[13],inactive
same,AC50,[4],36.1 µM (active)
same,outcome,[14],inactive
same,AC50,[12],31.4 µM (active)
same,AC50,[15],30 µM (active)
same,AC50,[2],17.1 µM (active)
C=CCOC(=O)c1ccccc1C(=O)OCC=C,AC50,[13],36.7 µM (active)
same,AC50,[8],25 µM (active)
O=C(N[C@@H](Cc1ccccc1)[C@@H](O)C(=O)N1C[C@@H](O)[C@@H](O)C1)c1cc2cc(Cl)ccc2[nH]1,outcome,[10],inactive
same,outcome,[14],inactive
same,AC50,[6],22.6 µM (active)
same,AC50,[16],11.9 µM (active)
COc1ccc(S(=O)(=O)N2C(=O)[C@@](c3ccccc3OC)(N3C[C@H](O)C[C@H]3C(=O)N(C)C)c3cc(Cl)ccc32)c(OC)c1,outcome,[10],inactive
same,AC50,[6],9.61 µM (active)
same,outcome,[15],inactive
same,outcome,[17],inactive
same,AC50,[18],12.3 µM (active)
Nc1nc(N)c2nc(CNc3ccc(C(=O)N[C@@H](CCC(=O)O)C(=O)O)cc3)cnc2n1,AC50,[10],38.9 µM (active)
same,AC50,[4],40.7 µM (active)
same,outcome,[5],inactive
same,outcome,[15],inactive
Cc1nc(-c2ccc3c(c2)CCN(CCC2CCC(NC(=O)/C=C/c4ccc(F)cc4)CC2)CC3)no1 (configuration not stated),AC50,[11],0.148 µM (active)
same,outcome,[13],inactive
same,AC50,[4],0.0463 µM (active)
same,AC50,[14],0.123 µM (active)
same,outcome,[12],inactive
CC(C)(C)c1cc(O)c(C(C)(C)C)cc1O,outcome,[17],inactive
C[C@]12C=CC(=O)C=C1CC[C@@H]1[C@@H]2C(=O)C[C@@]2(C)[C@H]1CC[C@]2(O)C(=O)CO,AC50,[4],15 µM (active)
same,AC50,[14],25 µM (active)
CCCCCCOCCO,outcome,[5],inactive
Nc1ccccc1N,outcome,[2],inactive
COc1cc(-c2nc(NC(=O)c3cc4cc(C)cc(C)c4n3CC(=O)O)sc2CCC2CCCCC2)c(OC)cc1Cl,AC50,[6],15.9 µM (active)
same,outcome,[17],inactive
same,AC50,[16],0.178 µM (active)
